From the OligoGym collection come the findings set out here.
Further: reference of the scale not given here.

The first test has as its target DPEP3. Briefly: pooled miR-30 sensor sort-seq; sequence = guide strand. The conditions noted are these: shRNA.
TACATGTGGTGTCTGAACTTGG had a sensor-assay potency score (higher = more potent) of -0.261.

Regarding TTGGTGGAACTCTCTGCCCATG, the sensor-assay potency score (higher = more potent) was -1.6.

In turn, AAGCACATTCTTGTAACGCTGT displayed a sensor-assay potency score (higher = more potent) of 0.352.

Consider TTGTCTGAAGACCCGCAGCAGG, for which the sensor-assay potency score (higher = more potent) is -1.57.

TGAAGCTCTTCCTCGCTCCAGC showed a sensor-assay potency score (higher = more potent) of -0.659.

For TTCCACTTGTCTGAAGACCCGC, the sensor-assay potency score (higher = more potent) was -0.394.

Sequence ATTCTTGTAACGCTGTCTCAGG had a sensor-assay potency score (higher = more potent) of -0.648.

Sequence AAATTGTCACACACAGCTCTGG displayed a sensor-assay potency score (higher = more potent) of -0.275.

As to TTTGAGAGCTGTTCAGACCTTC, the sensor-assay potency score (higher = more potent) was 0.484.

In turn, ATGTGGTGTCTGAACTTGGTGG showed a sensor-assay potency score (higher = more potent) of -0.807.

For TCAACAAATTGTCACACACAGC, the sensor-assay potency score (higher = more potent) was -1.21.

With ATTTCGCAGGTTAACATCCTGA, the sensor-assay potency score (higher = more potent) is -0.609.

Turning to TGAACTTGGTGGAACTCTCTGC, the sensor-assay potency score (higher = more potent) is 0.129.

Another test concerns the target DPM2. Described as above. The conditions noted are these: shRNA.
TCTCTTGGTCTTCAGCATCACA displayed a sensor-assay potency score (higher = more potent) of -1.19.

In turn, TTGTGGATGACATGCTGACTGT came in with a sensor-assay potency score (higher = more potent) of -1.33.

The sequence TAGTAGGTGAAGATGATCAGGC gave a sensor-assay potency score (higher = more potent) of 0.327.

Sequence TCCCACAAACAGGAGCAGCAGG returned a sensor-assay potency score (higher = more potent) of -1.71.

TAGGTGAAGATGATCAGGCTAA came in with a sensor-assay potency score (higher = more potent) of 0.29.

TCTTGGTCTTCAGCATCACATA displayed a sensor-assay potency score (higher = more potent) of -1.79.

Consider TTGGTCTTCAGCATCACATAGG, for which the sensor-assay potency score (higher = more potent) was -0.278.

ATACTTGTGGATGACATGCTGA had a sensor-assay potency score (higher = more potent) of -0.113.
